PERK inh: human PERK inhibition, primary cell-based screen; CHO PERK-DD fusion, SEAP luminescence translation reporter; AID 1416; Q9NZJ5; inhibition, % at 5.6 µM; actives 0.17% (n = 220,000);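 active = inhibition above the mean inhibition of all tested compounds plus 3 SD, set separately per screening campaign, cut at about 2.9% in these data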;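 note: PERK kinase domain activated by AP20187 dimerizer at 100 nM; 0% = DMSO with dimerizer and 100% = rapamycin at 8.4 µM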
S1P3 antagonist: antagonists of human S1P3 receptor; CHO S1P3 NFAT-BLA reporter, FRET fluorescence, antagonist mode; inhibition, % at 4.98 µM; actives 0.27% (n = 170,000);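 active = inhibition above the plate cutoff, the mean inhibition of test wells on that plate plus 3 SD, cut at about 28% in these data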;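 note: cells challenged with S1P at its EC80 of 0.8 µM; blue over green emission ratio from cleaved BLA substrate after 4 h stimulation; 0% = S1P-stimulated wells and 100% = unstimulated DMSO-only wells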
Target sequence (Q99500 whole entry, looked up): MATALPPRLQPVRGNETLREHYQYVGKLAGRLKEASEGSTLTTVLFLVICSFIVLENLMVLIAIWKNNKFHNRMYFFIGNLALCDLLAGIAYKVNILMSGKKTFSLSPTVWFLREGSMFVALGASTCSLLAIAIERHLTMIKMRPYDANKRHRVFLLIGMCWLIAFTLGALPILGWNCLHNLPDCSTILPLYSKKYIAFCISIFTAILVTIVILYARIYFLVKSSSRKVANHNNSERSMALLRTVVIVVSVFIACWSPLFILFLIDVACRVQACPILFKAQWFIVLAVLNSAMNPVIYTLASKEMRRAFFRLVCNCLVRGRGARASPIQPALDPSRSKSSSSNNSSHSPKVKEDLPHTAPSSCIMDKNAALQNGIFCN
Calpain2 inh: blocks pig calpain II enzyme activity. AID 1236. inhibition, % at 16 µM. purified calpain II, fluorogenic peptide substrate, 30 min. actives 0.37% (n = 220,000);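 active = inhibition above about 50%, limit read from the data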
S1P4 antag: human S1P4 receptor antagonism; S1P4-expressing cells, antagonist mode, reporter read-out; inhibition, % at 4.98 µM; actives 0.26% (n = 220,000); AID 1510; in the data active = inhibition above about 29%;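 note: 0% = wells stimulated with agonist and 100% = vehicle wells without agonist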
S1P4 ag: activates the human S1P4 receptor. O95977. S1P4-expressing cell line, agonist reporter assay. activation, % at 4.98 µM. actives 0.35% (n = 220,000); in the data active = activation above about 11%;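 note: 0% = DMSO vehicle and 100% = reference agonist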
S1P4 ag conf: human S1P4 agonism, confirmation | shares compounds with S1P4 ag | S1P4 agonist cell-based reporter assay | activation, % at 4.98 µM | actives 7% (n = 740) | AID 1523; in the data active = activation above about 12%;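 note: 0% = vehicle and 100% = full reference agonist response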
S1P1 ag: counter-screen for S1P4 agonists: agonists of human S1P1 | shares compounds with S1P4 ag | S1P1 agonist cell-based assay, activation | activation, % at 4.98 µM | actives 4% (n = 740) | AID 1563; in the data active = activation above about 21%;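 note: 0% = vehicle wells and 100% = reference agonist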
Numbers without * were called inactive; i = inactive; . = no result shown. Sampled rows, rich in hits. Any-hit rate of the full collection: about 1.3%.

SMILES	PERK inh	S1P3 antagonist	Calpain2 inh	S1P4 antag	S1P4 ag	S1P4 ag conf	S1P1 ag
CC1OC23CCCCC2C(C#N)(C(=N)O3)C1(C#N)C#N (stereo not drawn)	1.4	.	-30.2	11.3	12.5*	-0.9	-1.0
CCNC(=S)Nc1cc(-c2ccc(Cl)cc2)[nH]n1	-1.8	1.1	-5.5	-0.5	1.6	.	.
Cn1c(CNC(=O)OC(C)(C)C)nnc1SCc1c(Cl)cccc1Cl	-1.4	6.2	10.8	-5.0	55.8*	-2.0	-10.8
O=C(N/N=C/c1cn(-c2cccs2)nc1-c1ccccc1)c1ccccc1Br	0.1	9.5	-26.9	0.8	11.0*	-2.0	1.5
Cn1ccc(C(=O)OCC(=O)Nc2cccc3ccccc23)n1	1.6	-9.8	-25.6	-17.2	2.0	.	.
O=C1CC(c2ccc(F)cc2)CC2=C1C(c1ccc([N+](=O)[O-])o1)Nc1ccccc1N2 (stereo not drawn)	-0.1	-3.8	11.0	-20.8	-0.9	.	.
CCn1c(C)c(C(C)=O)c(N2CCCC2)nc1=S	-0.8	9.1	-6.2	-4.4	17.1*	-2.2	-1.6
CC1CCC2C(=O)N(c3ccc(NC4CCN(Cc5ccccc5)CC4)c([N+](=O)[O-])c3)C(=O)C2C1 (stereo not drawn)	-0.3	-8.8	27.6	-12.4	0.2	.	.
Cc1ccccc1NC(=O)CSc1ccncc1	-0.2	-9.2	5.8	1.6	0.4	.	.
COc1ccc(C(=O)Nc2nc(N)n(-c3ccccc3)n2)cc1	0.3	-24.4	11.9	-11.2	41.7*	-3.0	-8.6
Cc1ccccc1-c1nc(CS(=O)CC(=O)NCCCN(C)c2ccccc2)c(C)o1 (stereo not drawn)	-0.5	5.7	5.2	-16.7	-0.3	.	.
Cc1ccc(S(=O)(=O)Nc2c(C)n(C)n(-c3ccccc3)c2=O)cc1C(=O)OCC(=O)N1CCCC(C)C1 (stereo not drawn)	2.2	-8.8	-10.5	-23.1	0.2	.	.
COC(=O)c1sccc1NC(=S)N1CCN(c2cccc(C)c2C)CC1	1.1	1.2	-5.0	-11.2	22.6*	-2.1	3.8
CC(C)N1CCN(Cc2cccs2)CC1CCO (stereo not drawn)	-0.5	-15.6	14.1	7.8	63.9*	-1.6	4.0
CCOC(=O)c1ccc(NC(=O)N2CCN(Cc3cccc(F)c3)CC2)cc1	-1.1	1.2	-37.3	7.2	17.3*	-1.6	1.7
COc1ccccc1C(=O)Nc1nc2cc3c(cc2s1)OCO3	-1.6	-3.8	-205.3	10.6	26.7*	-0.9	8.4
Cc1cc(NC(=O)C2C3C(=O)N(Cc4ccc(Cl)cc4)C(C(=O)NC4CCCCC4)C34C=CC2(C)O4)no1 (stereo not drawn)	-0.7	.	22.4	-18.2	0.6	.	.
Cc1cc(SCC(=O)c2cccs2)nc2c(C)cccc12	0.2	.	4.1	2.9	1.7	.	.
O=C(O)C1CC=CCC1C(=O)Nc1ccccc1C(=O)N1CCN(c2ccc(Cl)cc2)CC1 (stereo not drawn)	0.3	-6.1	-17.3	-8.2	1.0	.	.
Cc1onc(C(=O)N2CCOCC2)c1[N+](=O)[O-]	1.8	-4.4	18.1	4.2	19.4*	-2.8	2.7
O=c1cc(N2CCCCC2)nc2n1CCCS2	1.6	.	-1.6	-8.0	24.9*	-2.9	-1.7
Cc1cc(=O)[nH]n(CCO)c1=O	0.4	3.2	-10.2	3.0	-0.3	.	.
Cc1ccc[n+](CC(=O)/C=C2\N(C)c3ccccc3C2(C)C)c1	0.2	2.8	22.5	-30.2	1.1	.	.
C=CCn1c(C)c(C(C)=O)c(N2CCCC2)nc1=S	-0.2	-45.4	12.6	13.1	2.9	.	.
CCn1nc(NC(=O)Cc2ccc(OC)cc2)c2cc3cc(C)ccc3nc21	-1.0	-4.5	-64.4	-7.9	1.0	.	.
SMILES	PERK inh	S1P3 antagonist	Calpain2 inh	S1P4 antag	S1P4 ag	S1P4 ag conf	S1P1 ag
Cn1c(SCC(=O)c2ccc3c(c2)OCO3)nnc1C1COc2ccccc2O1 (stereo not drawn)	-0.4	12.1	3.0	5.2	11.3*	61.5*	-0.9
CCNc1nc2nc3ccc(C)cn3c(=O)c2cc1C(=O)NCC1CCCO1 (stereo not drawn)	-1.0	-29.0	i	-23.0	12.9*	2.3	8.4
C/C=C/C(=O)OCC(=O)Nc1ccc(C)c(S(=O)(=O)N(C)C)c1	0.9	14.1	-56.9	-18.5	1.1	.	.
COc1ccc(CC(=O)NNS(=O)(=O)c2ccccc2)cc1OC	0.4	-7.0	1.3	-13.3	12.3*	-2.5	-2.4
Cc1ccc(Nc2nc(=O)c3cc([N+](=O)[O-])ccc3s2)cc1	1.0	-3.5	14.8	-11.5	-1.2	.	.
CS(=O)(=O)Nc1ccc(C(=O)N2CCN(c3ccccc3)CC2)cc1	1.1	.	1.7	-5.0	55.8*	-2.4	-4.0
COC(=O)CCCNc1ncccc1[N+](=O)[O-]	0.6	5.2	-9.7	-16.1	48.0*	-2.3	-4.1
c1ccc(-c2nccc(-c3ccc(-n4cnc5ccccc54)cc3)n2)cc1	0.0	.	15.7	-11.3	82.7*	-1.4	5.1
S=C(NCCc1ccccc1)Nc1ccc(Br)cn1	0.5	-19.5	23.5	11.9	-0.9	.	.
O=C(/C=C/c1ccco1)N(c1ccccn1)c1ccccn1	0.1	-13.9	-9.2	-27.3	1.0	.	.
Cc1cccc(NC(=S)N2CCN(S(=O)(=O)c3cccc(F)c3)CC2)c1	1.2	-5.9	6.6	4.0	19.9*	-1.9	8.4
O=C(Nc1ccn(Cc2ccccc2)n1)c1cccc(Cn2cc([N+](=O)[O-])cn2)c1	-0.3	6.1	9.3	0.5	12.8*	-1.2	1.3
C=CCn1c(SCC(=O)c2ccc(O)c(O)c2)nnc1-c1ccccc1OC	0.7	-0.4	-12.4	-30.2	0.5	.	.
Cc1ccc(-c2nnc(SCCC(=O)N3CCOCC3)o2)cc1	1.0	-15.1	16.8	-23.8	1.6	.	.
COc1ccc(/C(C)=N/NC(=O)CNC(=O)c2cccs2)cc1OC	0.9	-25.7	-9.8	4.2	30.4*	-1.6	4.2
O=C(Cn1nc(C(=O)O)c2ccccc2c1=O)NC12CC3CC(CC(C3)C1)C2	1.1	-11.0	9.8	-12.9	-0.2	.	.
CCOC(=O)CS(=O)(=O)c1ccc(O)cc1	0.9	5.2	-15.1	-9.9	21.6*	-1.6	-1.1
c1ccc(-c2ccc(-n3ccnc3)cc2)cc1	0.4	14.1	6.0	-15.2	4.6	.	.
Cc1nc2ccccn2c1C(=O)NN	0.2	-5.2	-7.7	-15.1	0.8	.	.
O=C(CCSc1nnc(-c2ccccc2)o1)N1CCOCC1	0.4	-9.6	7.4	-1.9	27.6*	-1.7	1.0
Cc1ccc(CN(c2ccc(C(=O)NCC3CCCO3)cc2)S(C)(=O)=O)cc1 (stereo not drawn)	-0.1	-8.0	-2.0	-8.8	29.9*	-1.3	8.9
CCc1ccc(CNC(=O)C2CCN(S(=O)(=O)N3CCC4(CC3)OCCO4)CC2)cc1	0.3	-10.2	5.1	-10.0	2.6	.	.
COCc1c(C#N)c(NCc2cc(OC)c(OC)c(OC)c2)nc(C)c1[N+](=O)[O-]	-1.5	-4.4	-1.9	9.8	2.0	.	.
Cc1oc(-c2cc(F)ccc2F)nc1CN1CCN(C)C(=O)[C@@H]1C	1.0	-5.0	-10.4	-8.2	14.9*	-1.0	-7.2
O=C(CN1CCNCC1)NCCSc1ccc(Cl)cc1	0.8	-9.8	30.4	-3.7	1.0	.	.

Bioassay records (PubChem)
